PubChem BioAssay AID1159580 (chemical genetic matrix, 2015)
Out of some 5,500 compounds screened, about 2,000 (36%) were called active. Not shown: some 18% with an inconclusive outcome. No stated cut-off is given here; in the data, active means normalized growth mostly below about 0.91 (no sharp cut-off); inconclusive means no clear call, values can overlap the other calls; inactive means mostly above about 0.92. Some of the results follow.

Assay: chemical genetic growth profiling, strain panel (AID 1159580);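 further: tested at 20 µM; growth read once vehicle control cultures reached saturation at 30 °C; 1 = growth at the plate median or of vehicle wells; lower values mean less growth of the strain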
Details: growth OD

Measured: normalized growth

CN=C(N)NCCCC(N)C(=O)O (stereo unspecified)
inactive: S. cerevisiae deletion strains, locus YAL013W, strain DEP1, hits give low values 1.02 | S. cerevisiae deletion strains, locus YBR021W, strain FUR4, hits give low values 1.03 | S. cerevisiae deletion strains, locus YBR229C, strain ROT2, hits give low values 1.01 | S. cerevisiae deletion strains, locus YCL029C, strain bik1, hits give low values 0.996 | S. cerevisiae deletion strains, locus YDL035C, strain GPR1, hits give low values 1.04 | S. cerevisiae deletion strains, locus YDL074C, strain BRE1, hits give low values 1.05 | S. cerevisiae deletion strains, locus YDL101C, strain DUN1, hits give low values 1.03 | S. cerevisiae deletion strains, locus YDL134C, strain PPH21, hits give low values 1.01 | S. cerevisiae deletion strains, locus YDL185W, strain tfp1, hits give low values 1.02 | S. cerevisiae deletion strains, locus YDL192W, strain arf1, hits give low values 1.01 | S. cerevisiae deletion strains, locus YDR101C, strain arx1, hits give low values 1.01 | S. cerevisiae deletion strains, locus YDR150W, strain NUM1, hits give low values 1.02 | S. cerevisiae deletion strains, locus YDR162C, strain NBP2, hits give low values 1.03 | S. cerevisiae deletion strains, locus YDR318W, strain mcm21, hits give low values 1.04 | S. cerevisiae deletion strains, locus YDR388W, hits give low values 0.993 | S. cerevisiae deletion strains, locus YDR502C, strain sam2, hits give low values 1.01 | S. cerevisiae deletion strains, locus YEL061C, strain CIN8, hits give low values 1.01 | S. cerevisiae deletion strains, locus YER110C, hits give low values 0.997 | S. cerevisiae deletion strains, locus YER155C, strain BEM2, hits give low values 1.01 | S. cerevisiae deletion strains, locus YER167W, strain BCK2, hits give low values 1.05 | S. cerevisiae deletion strains, locus YGL078C, strain dbp3, hits give low values 1.01 | S. cerevisiae deletion strains, locus YGL086W, strain mad1, hits give low values 1.03 | S. cerevisiae deletion strains, locus YGL248W, strain PDE1, hits give low values 1.01 | S. cerevisiae deletion strains, locus YGR078C, strain PAC10, hits give low values 1.04 | S. cerevisiae deletion strains, locus YGR135W, strain pre9, hits give low values 1.02 | S. cerevisiae deletion strains, locus YGR229C, strain SMI1, hits give low values 1.05 | S. cerevisiae deletion strains, locus YGR252W, strain gcn5, hits give low values 1.17 | S. cerevisiae deletion strains, locus YHR030C, strain SLT2, hits give low values 1.01 | S. cerevisiae deletion strains, locus YHR079C, strain IRE1 (second series), hits give low values 0.995 | S. cerevisiae deletion strains, locus YHR094C, strain hxt1, hits give low values 0.986 | S. cerevisiae deletion strains, locus YHR129C, strain ARP1, hits give low values 1.01 | S. cerevisiae deletion strains, locus YHR200W, strain rpn10, hits give low values 1.02 | S. cerevisiae deletion strains, locus YIL066C, strain RNR3, hits give low values 1.03 | S. cerevisiae deletion strains, locus YIL073C, strain SPO22, hits give low values 1.09 | S. cerevisiae deletion strains, locus YIL125W, strain kgd1, hits give low values 1.01 | S. cerevisiae deletion strains, locus YIR030C, strain dcg1, hits give low values 0.997 | S. cerevisiae deletion strains, locus YJL095W, strain BCK1, hits give low values 1.02 | S. cerevisiae deletion strains, locus YJL134W, strain LCB3, hits give low values 1.02 | S. cerevisiae deletion strains, locus YJL168C, strain set2, hits give low values 0.987 | S. cerevisiae deletion strains, locus YJL187C, strain SWE1 (second series), hits give low values 1.02 | S. cerevisiae deletion strains, locus YJR043C, strain POL32, hits give low values 1.06 | S. cerevisiae deletion strains, locus YJR075W, strain HOC1, hits give low values 1.07 | S. cerevisiae deletion strains, locus YKL009W, strain mrt4, hits give low values 1.03 | S. cerevisiae deletion strains, locus YKL068W, hits give low values 1.01 | S. cerevisiae deletion strains, locus YKL085W, strain MDH1 (second series), hits give low values 1.03 | S. cerevisiae deletion strains, locus YKL085W, strain MDH1, hits give low values 1.03 | S. cerevisiae deletion strains, locus YKL190W, strain CNB1, hits give low values 1.02 | S. cerevisiae deletion strains, locus YKR001C, strain vps1, hits give low values 1.02 | S. cerevisiae deletion strains, locus YLR039C, strain RIC1, hits give low values 1.07 | S. cerevisiae deletion strains, locus YLR058C, strain SHM2, hits give low values 1.02 | S. cerevisiae deletion strains, locus YLR102C, strain apc9, hits give low values 0.986 | S. cerevisiae deletion strains, locus YLR262C, strain YPT6, hits give low values 1.1 | S. cerevisiae deletion strains, locus YLR268W, strain sec22, hits give low values 1.01 | S. cerevisiae deletion strains, locus YLR330W, strain CHS5, hits give low values 1.01 | S. cerevisiae deletion strains, locus YLR342W, strain FKS1 (second series), hits give low values 1.09 | S. cerevisiae deletion strains, locus YLR371W, strain rom2, hits give low values 0.975 | S. cerevisiae deletion strains, locus YLR418C, strain cdc73, hits give low values 1.01 | S. cerevisiae deletion strains, locus YML016C, strain PPZ1, hits give low values 1.02 | S. cerevisiae deletion strains, locus YML032C, strain rad52, hits give low values 1.05 | S. cerevisiae deletion strains, locus YML124C, strain tub3, hits give low values 1.01 | S. cerevisiae deletion strains, locus YMR078C, strain ctf18, hits give low values 1 | S. cerevisiae deletion strains, locus YMR223W, strain ubp8, hits give low values 1.04 | S. cerevisiae deletion strains, locus YMR263W, strain SAP30, hits give low values 1.04 | S. cerevisiae deletion strains, locus YMR307W, strain GAS1, hits give low values 1.14 | S. cerevisiae deletion strains, locus YNL067W, strain RPL9B, hits give low values 1.02 | S. cerevisiae deletion strains, locus YNL128W, strain TEP1, hits give low values 1.03 | S. cerevisiae deletion strains, locus YNL153C, strain GIM3, hits give low values 1.03 | S. cerevisiae deletion strains, locus YNL233W, strain BNI4, hits give low values 1.03 | S. cerevisiae deletion strains, locus YNL250W, strain rad50, hits give low values 1.02 | S. cerevisiae deletion strains, locus YNL271C, strain bni1, hits give low values 1.01 | S. cerevisiae deletion strains, locus YNL298W, strain CLA4, hits give low values 1.04 | S. cerevisiae deletion strains, locus YNL307C, strain MCK1, hits give low values 1.02 | S. cerevisiae deletion strains, locus YNL322C, strain KRE1, hits give low values 1.02 | S. cerevisiae deletion strains, locus YNR052C, strain pop2, hits give low values 1 | S. cerevisiae deletion strains, locus YOL006C, strain TOP1, hits give low values 1.05 | S. cerevisiae deletion strains, locus YOL012C, strain htz1 1.01 | S. cerevisiae deletion strains, locus YOL147C, strain pex11, hits give low values 0.995 | S. cerevisiae deletion strains, locus YOR061W, strain CKA2, hits give low values 1.02 | S. cerevisiae deletion strains, locus YOR069W, strain VPS5, hits give low values 1.01 | S. cerevisiae deletion strains, locus YOR136W, strain idh2, hits give low values 1.02 | S. cerevisiae deletion strains, locus YOR144C, strain elg1, hits give low values 1.01 | S. cerevisiae deletion strains, locus YOR184W, strain ser1, hits give low values 1.07 | S. cerevisiae deletion strains, locus YOR316C, strain cot1, hits give low values 0.99 | S. cerevisiae deletion strains, locus YPL055C, strain LGE1, hits give low values 1.1 | S. cerevisiae deletion strains, locus YPL241C, strain CIN2, hits give low values 1.02 | S. cerevisiae deletion strains, locus YPR119W, strain clb2, hits give low values 0.984 | S. cerevisiae deletion strains, locus YPR141C, strain kar3, hits give low values 1.02 | S. cerevisiae deletion strains, locus YPR163C, strain tif3, hits give low values 1 | S. cerevisiae deletion strains, locus YPR167C, strain met16, hits give low values 1.01 | S. cerevisiae deletion strains, strain wtn01, hits give low values 0.994 | S. cerevisiae strains, strain wild type, hits give low values 1.03
